Assay results taken from the supplement of paper PMC3334620.
Over roughly 33,000 sequences, “E-score (-0.5 to 0.5)” has its median near -0.013; the highest 2% begin near 0.3. Shown is part of a subset that was picked to be rich in the highest values.

biological target: T1, Msn1 (UniProt P22148); assay: PBM E-score (8-mer binding enrichment) (E-score (-0.5 to 0.5)); higher = stronger / more preferred TF binding; conditions: protein concentration: 200 nM; construct: GST-full length
T1 sequence: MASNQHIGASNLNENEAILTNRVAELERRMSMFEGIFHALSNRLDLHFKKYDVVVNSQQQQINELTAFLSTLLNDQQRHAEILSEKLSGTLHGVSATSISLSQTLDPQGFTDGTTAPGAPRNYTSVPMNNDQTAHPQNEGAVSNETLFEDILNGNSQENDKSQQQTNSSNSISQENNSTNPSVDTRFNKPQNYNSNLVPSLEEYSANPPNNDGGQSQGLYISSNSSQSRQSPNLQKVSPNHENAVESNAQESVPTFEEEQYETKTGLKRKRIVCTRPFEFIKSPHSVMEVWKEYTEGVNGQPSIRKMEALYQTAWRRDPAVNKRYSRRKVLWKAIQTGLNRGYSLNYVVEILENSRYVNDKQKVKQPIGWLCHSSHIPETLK
Description: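 Universal 'all 10-mer' protein binding microarrays (Agilent AMADID 015681) probed with GST-tagged S. cerevisiae TFs (full-length or DBD) made by in vitro transcription/translation (PURExpress), about 100-200 nM. Bound TF was detected with fluorescent anti-GST. Each ungapped 8-mer (which stands for itself and its reverse complement) is scored by the PBM enrichment score (E-score), a modified Wilcoxon-Mann-Whitney statistic from -0.5 to +0.5, computed with the Universal PBM Analysis Suite. Scale: above 0.35 generally sequence-specific binding.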

Sequence | PBM E-score
ATCCAGGA | -0.015
CACACAAA | 0.115
CACATTTA | 0.15
ATCTTGTC | 0.246
AAAGACCT | 0.0725
AAAATTGC | 0.054
CGGGCAGC | -0.122
TGAAGACA | 0.328
CTACATTA | 0.00564
CAGATAAG | 0.102
GGAACGAA | 0.0279
GCAAGGAC | 0.395
AACCTAAA | 0.121
CATGTCTC | 0.343
GCTGGACA | 0.276
ATAGACAG | 0.202
ATTTGAGC | -0.0055
AAGGTCCG | -0.0417
AAACAAAT | 0.199
CGACAAAG | 0.294
GTACTAGA | 0.308
AAAGGACA | 0.445
GACGCCAA | -0.157
AATTAATA | 0.352
AGACAAAG | 0.364

Sequence | PBM E-score
ATACATGA | 0.073
GCAGGACA | 0.47
GTGCAACA | -0.164
TAGGTAGA | 0.0723
CCCTATAC | -0.129
TAGGACAA | 0.491
GCAGACCA | -0.0683
CGACACAC | 0.0525
AGCCCCGC | -0.0507
CCCTTCAA | -0.185
ATCACAGC | 0.053
CGGACATC | 0.387
CGCTTGTA | 0.211
ATCCTTAA | -0.126
AACTAATA | 0.326
CTTAGCAC | -0.0653
GTCAGGAA | 0.0369
CAAGTCCC | 0.148
CCGACATC | 0.0379
ATCCGGAC | 0.297
AGAAGCTA | -0.135
ATACATAA | 0.21
GGTGTCTA | 0.0447
ACATTAGC | 0.147
GCTGCTCC | -0.218

Sequence | PBM E-score
ACGAAGCT | -0.0736
TACATCTA | 0.105
AGGTCTAC | -0.0162
CGATGTCA | 0.0775
GTCCTACA | 0.385
CGATGAGC | -0.17
CAGTGTCG | 0.0205
TCACCCCA | 0.108
CGTGGAAA | 0.0488
GACAGGAA | 0.323
TTAGACAA | 0.394
CACAAAAC | 0.0522
GACCCCCA | -0.377
ACCGCAAG | -0.0142
AATGGCTA | -0.0496
ACAAATTA | 0.357
ACCCACGG | -0.17
GATCAGAC | -0.195
TAGACTAA | -0.0893
ACATTAAT | 0.155
GATGTCCC | 0.462
AAGGACGG | -0.145
ACACGGAC | 0.32
ATTGGAAG | -0.0559
CGGAGGAA | -0.131

Sequence | PBM E-score
AAGACAAA | 0.45
ATTATAAT | 0.307
CCTGCGGA | 0.00937
CTTGTCGA | 0.0891
ATACCTAG | -0.0479
CGGGACCA | -0.152
CGAGGAGA | -0.141
CTTGTCTC | 0.319
ACTAACGC | -0.108
CCCGTAAG | -0.117
CACGCTAG | -0.0343
TACATGGA | 0.193
CCGGGACG | -0.0555
CCTGATAC | 0.12
CGTCCTGA | 0.102
CACCCGTG | -0.213
AGTTGTCA | 0.295
ATATTGTG | -0.00984
AAAATTGG | 0.00283
CGAGCTAA | -0.0305
GGGGACAC | 0.28
AGCAAAGC | -0.143
AAAACACC | 0.0787
AACGGACG | 0.0165
AGCACCAA | 0.0195

Sequence | PBM E-score
ACGGTCAT | 0.0534
AACAGTAG | -0.0756
GCCAGGAC | 0.212
GTACGAAA | 0.249
GATTGTAC | 0.0546
AACTTGTC | 0.391
GCCAAGCA | -0.199
AAGTACAC | 0.192
ATTGTTAA | 0.0881
CTACGACA | 0.311
GAAGACAC | 0.181
CTCACCCA | -0.0776
CAAATTTC | 0.184
ATCGTTTA | 0.141
CAATTTCC | 0.0903
GGTGTCGA | -0.0245
AAAGCACG | 0.0204
ATAAATTG | 0.225
AAGGGGAC | 0.101
AGTATTGG | -0.0788
ACAAATAC | 0.328
CCTATGTA | -0.0586
CTGTCATA | 0.0936
ACGCTAAT | -0.223
GAGGATCC | -0.0362

Sequence | PBM E-score
GATCCGGA | 0.0679
ACGTTGTC | 0.119
GGATAGAC | -0.0706
ATGTCTTC | 0.293
GCTGCGCC | -0.192
GAAATCTA | -0.139
ATGAGTGA | 0.12
GGACACGA | 0.396
CAGCACTG | -0.226
ACTGCGGG | -0.124
AATTGTCG | 0.362
GGAGACAC | 0.0421
CGTGGGAA | -0.0248
ACATTTGA | 0.311
TGCGGACA | 0.427
TAAGACCA | -0.13
CCAGACAA | 0.258
ACTTGTCA | 0.369
ACTGCTGG | -0.169
CAGGACGC | 0.00853
AAGAGACA | 0.288
AAAAGACC | 0.00338
ACACGGAA | 0.166
ACAAGACG | 0.0049
AGCCTCCG | -0.213

Sequence | PBM E-score
AAGCGCTC | -0.0777
ATTATGTC | 0.367
CACCTGAG | -0.0701
TCTAGACA | 0.332
CGCGCCCG | -0.0907
GACATTAC | 0.442
GGTAACTA | 0.18
CAAAGTGC | 0.0233
CAGGGACC | -0.273
ATTGGACA | 0.445
ATAACAAT | 0.00977
CCCGACAA | 0.329
GTGTCATA | 0.292
TATCGGGA | 0.178
ATTGTCAC | 0.297
ATTATGTG | 0.151
AGCCACGA | -0.181
CACCATAG | -0.153
AGGTTAAC | -0.0876
CCGACATA | 0.215
CTTCCGGA | 0.132
TACCCGTA | -0.0437
